Assay results reported in PubChem BioAssay AID1986 (Sanford-Burnham Center for Chemical Genomics, 2009).
“And” between values parts separate entries of the source, which are not always exact repeats. Identical values can stand only once. Screen size: about 290,000 compounds; about 890 (0.31%) were called active. Rule as the data show it: active = inhibition mostly above about 52% (no sharp cut-off); inactive = mostly below about 76%. The sample as a whole holds a higher share of actives than the screen did.

Assay: cell-free HIV fusion peptide-binding blockers – biochemical, uHTS, fluorescence dequenching, primary screen (AID 1986)
Details: 30 min, stronger effect = higher value
[1] = measured here: repeat confirmation average inhibition, at 18.6 µM

Row | Structure (SMILES) | inhibition (at 20 µM) | inhibition [1] [%]
1 | CC(C)OC(=O)c1cccc2c1C(=O)c1ccccc1-2 | -0.7% (inactive) | 
2 | COc1cc(/C=C(/C#N)c2nc3ccccc3[nH]2)ccc1OC(=O)c1ccco1 | 0.5% (inactive) | 
3 | CCC1(c2ccccc2)NC(=O)N(CC(=O)Nc2ccc(S(N)(=O)=O)cc2)C1=O (configuration not stated) | 1.2% (inactive) | 
4 | O=C(NN=C1CCN(Cc2ccccc2)CC1)c1ccccc1O | 3.9% (inactive) | 
5 | CC(C)(C)C(=O)/C=c1\s/c(=C\c2ccc(-c3ccc([N+](=O)[O-])cc3)o2)c(=O)n1CC(=O)NC(N)=O | 76.8% (active) | 
6 | CCOc1cc2c(cc1/C=C/c1noc(C)c1[N+](=O)[O-])OC(C)C2 (configuration not stated) | 97.9% (active) | 62.4
7 | Cc1ccc2c(c1)S/C(=C/c1ccc[n+](C)c1)N2CCO | -0.9% (inactive) | 
8 | O=C1/C(=C\c2ccco2)CCC/C1=C\c1ccco1 | 69.6% (inactive) | 3.2
9 | NC(=O)C1=C[C@H](c2ccc(C(F)(F)F)cc2)C[C@H](OCCCCO)O1 | -0.7% (inactive) | 
10 | CCOC(=O)C1=C(N)n2c(s/c(=C\c3cccs3)c2=O)=C(C(=O)OCC)C1c1cccs1 (configuration not stated) | 3.8% (inactive) | 
11 | N#Cc1c(-c2ccccc2)nc(SCC(=O)Nc2ccccc2F)[nH]c1=O | 14.2% (inactive) | 
12 | COC(=O)c1ccc(C(=O)OC)c(=O)[nH]1 | -0.4% (inactive) | 
13 | COc1ccccc1/C=C/C=C1\Oc2c(ccc(O)c2CN2CCN(CCO)CC2)C1=O | 122% (active) | 
14 | CC(C)(C)c1ccc(-c2nnc3sc(-c4ccncc4)nn23)cc1 | -2.8% (inactive) | 
15 | CC(=O)c1cc(NC(=O)c2cccc(C(F)(F)F)c2)c(=O)oc1/C=C/N(C)C | 75.6% (active) | 91.6
16 | O=C(Cc1ccc(Cl)cc1)Nc1cc(S(=O)(=O)N2CCOCC2)ccc1N1CCCC1 | 1.2% (inactive) | 
17 | COc1cc(/C=C2/C(=N)N3C(=NC2=O)SN=C3S(C)(=O)=O)ccc1OS(=O)(=O)c1ccc(C)cc1 | 72.4% (active) | 
18 | COC(=O)C1=NN(c2ccccc2)C2C(=O)N(c3ccccc3OC)C(=O)C12 (configuration not stated) | 1.2% (inactive) | 
19 | CC(CNC(=O)CCS(=O)(=O)c1cc2c(cc1Cl)NC(=O)CO2)c1ccccc1 (configuration not stated) | -0.3% (inactive) | 
20 | CCCC(C(=O)Nc1ccc2c(C)cc(=O)oc2c1)c1ccccc1 (configuration not stated) | 0.5% (inactive) | 
21 | CC(=O)N(CCC(c1ccco1)C(C)C)Cc1ccc(Cl)cc1 (configuration not stated) | -0.3% (inactive) | 
22 | N#C/C(=C\c1ccc(-c2ccc(C(=O)O)cc2)o1)C(=O)NCC1CCCO1 (configuration not stated) | 11.9% (inactive) | 
23 | CC(C)=C1C(=O)NN(c2ccc(C)c(Cl)c2)C1=O | 66.4% (active) | 
24 | Cc1cc2nc(-c3ccc(SCc4ccc(C(=O)O)cc4)nc3)[nH]c2cc1C | 56.9% (active) | 

Row | Structure (SMILES) | inhibition (at 20 µM) | inhibition [1] [%]
25 | Cc1ccc(CS(=O)(=O)Cc2ccc(C(=O)NCCc3ccccc3)o2)cc1 | 0.5% (inactive) | 
26 | O=C1c2cccc3c(N4CCCCC4)ccc(c23)C(=O)N1c1ccc(O)cc1 | 146% (inactive) | 
27 | Cc1cccc(Oc2cc([N+](=O)[O-])cc3c2C(=O)Nc2ccccc2O3)c1 | 46.8% (inactive) | 
28 | Cc1ccccc1N=Cc1c(O)n(-c2nccs2)c(=O)c2ccccc12 | 2.3% (inactive) | 
29 | O=C(O)CCCN1C(=O)/C(=C/c2ccncc2)SC1=S | -0.7% (inactive) | 
30 | COc1c(O)cc2c(c1O)C(=O)CC(c1ccccc1)O2 (configuration not stated) | -1.5% (inactive) | 
31 | CN(C)c1ncnc(N(C)C)c1[N+](=O)[O-] | -2.4% (inactive) | 
32 | Fc1ccc(OCCCCCCN2CCCC2)cc1 | 0.7% (inactive) | 
33 | O=C1NC(=Nc2ccc(O)cc2)S/C1=C/c1ccco1 | 17.3% (inactive) | 
34 | CCCN1C(=O)/C(=C/c2ccc(N3CCCC3)c(C)c2)NC1=S | 125% (inactive) | 
35 | COc1cccc(/C=C(\CC(=O)O)c2nc3ccccc3s2)c1 | 3.6% (inactive) | 
36 | CCOC(=O)c1nc2sc3c(c2c(=O)[nH]1)CCCC3 | 0.4% (inactive) and 2.4% (inactive) | 
37 | Cc1c(C(=O)O)c(=O)n(-c2ccccc2)n1-c1ccccc1 | 1.2% (inactive) | 
38 | Cc1ccc(N=Cc2cccc(O)c2O)c(C)c1 | -1.8% (inactive) | 
39 | CC(C(=O)N1CCc2ccccc21)n1cccc1 (configuration not stated) | -2.3% (inactive) | 
40 | CCOC(=O)C(=CNc1ccc(C(F)(F)F)cc1Cl)C(=O)OCC | 0.9% (inactive) | 
41 | O=C1CCN(Cc2ccccc2)CCN1[C@H](CO)c1ccccc1 | 1.5% (inactive) | 
42 | N#Cc1c(-c2cccc(Br)c2)cc(-c2ccco2)[nH]c1=O | 81.5% (active) | 
43 | COc1cc(/C=C2\SC(c3ccc(C)cc3)=NC2=O)ccc1O | 36.7% (inactive) | 
44 | CC1=CC(=C(C#N)C#N)c2ccccc2N1C | 146% (inactive) | 
45 | CCCCCC(=O)NC(=S)Nc1ccc2oc(=O)ccc2c1 | -0.3% (inactive) | 
46 | N#Cc1c2nc3ccccc3nc2n2cc(NC(=O)c3ccc(F)cc3)ccc12 | 76.7% (inactive) | -2.2
47 | Cc1ccc(C(=O)O)cc1-c1ccc(/C=C2\SC(=O)N(CC(=O)Nc3ccccc3)C2=O)o1 | 59.6% (active) | 
48 | COc1ccc(-n2c(C)cc(/C=C3\C(=N)N4N=C(CC(=O)N5CCOCC5)SC4=NC3=O)c2C)cc1 | 20.1% (inactive) | 

Row | Structure (SMILES) | inhibition (at 20 µM) | inhibition [1] [%]
49 | Cc1ccc(S(=O)(=O)Nc2ccccc2C(=O)Nc2nc(-c3ccc(F)cc3)cs2)cc1 | 65.5% (active) | 
50 | COc1cccc(/C=N/NC(=O)c2[nH]c(C)c(C(=O)N/N=C/c3cccc(OC)c3O)c2C)c1O | 4.6% (inactive) | 
51 | Cc1onc(-c2c(Cl)cccc2Cl)c1C(=O)Nc1nccs1 | -1% (inactive) | 
52 | Cc1nc(NC2CCCCC2)c2nnn(Cc3ccccc3Cl)c2n1 | 0.5% (inactive) | 
53 | Oc1ccc(Br)cc1/C=N/n1c(-c2ccccc2)n[nH]c1=S | 6% (inactive) | 
54 | O=C1NC(=S)S/C1=C/c1ccc(N2CCOCC2)o1 | 18.7% (inactive) | 
55 | Cc1cc(NC(=O)CSCC(=O)N(c2cccc(Cl)c2)C(C(=O)NC2CCCCC2)c2ccc(O)c(O)c2)no1 (configuration not stated) | 11.2% (inactive) | 
56 | C(=N\NC1=Nc2cccc3cccc1c23)/c1ccccc1 | 20.5% (inactive) | 
57 | Cc1ccc(CNCc2ccc3c(c2)OCO3)cc1 | 2.9% (inactive) | 
58 | COc1ccc(Nc2nc3ccccc3nc2NS(=O)(=O)c2cccs2)cc1 | 45.5% (inactive) | 
59 | Cc1ccc(C(=O)NCC(c2ccc(F)cc2)N2CCOCC2)cc1 (configuration not stated) | -1.6% (inactive) | 
60 | CCO/C(C)=C1/SC(=S)NC1=O | -1% (inactive) | 
61 | Cc1c(C(=O)O)sc2nc(/C=C/c3cccc(O)c3)[nH]c(=O)c12 | 5.5% (inactive) | 
62 | COc1ccc(OC)c(NC(=O)Cc2nn(C)c(=O)c3ccccc23)c1 | 2.9% (inactive) | 
63 | O=c1[nH]nc(SCc2ccccc2Cl)n1-c1ccc2c(c1)OCCO2 | -1.4% (inactive) | 
64 | O=C(NN1C(=O)/C(=C/C=C/c2ccco2)SC1=S)c1ccncc1 | 68.5% (active) | 
65 | O=C(Nc1nc(-c2ccccc2)cs1)c1ccccc1F | 0% (inactive) | 
66 | O=C1NC(=S)S/C1=C\C=C\c1ccc([N+](=O)[O-])o1 | 56.6% (active) | 
67 | Cc1cnc(CN(C)C(=O)c2ccc3oc(Cc4ccc(Cl)cc4)nc3c2)[nH]1 | 0.2% (inactive) | 
68 | Cc1ccc(/C=C/C2=Cc3c(sc(NC(=O)CSc4n[nH]c(N)n4)c3C#N)C(C)(C)C2)o1 | 149% (inactive) | 
69 | S=C(NCc1ccccn1)Nc1ccccc1Cl | 1.2% (inactive) | 
70 | CC1=C(C(=O)Nc2ccccn2)C(c2ccccc2)n2ncnc2N1 (configuration not stated) | -2.7% (inactive) | 
71 | Cc1ccc(-n2cccc2/C=C2/C(=N)N3C(=NC2=O)SN=C3S(C)(=O)=O)cc1 | 77.1% (active) | 
72 | COc1ccc2c3c(cccc13)OC2=O | -1.2% (inactive) | 

Row | Structure (SMILES) | inhibition (at 20 µM) | inhibition [1] [%]
73 | CCC1=NN2C(=N)/C(=C\c3cccn3-c3ccc(Br)cc3)C(=O)N=C2S1 | 12.9% (inactive) | 
74 | COCCn1c(SCC(=O)N2CCCc3ccccc32)nnc1-c1ccoc1C | -1.1% (inactive) | 
75 | CC(=O)Nc1ccc(NC(=O)CC2Nc3cccc4cccc(c34)NC2=O)cc1 (configuration not stated) | 67.6% (inactive) | -1.4
76 | O=C(Nc1cccc2ncccc12)c1ccc(Cl)cc1 | -1% (inactive) | 
77 | COc1ccc(/C=N/Nc2nc3ccccc3s2)cc1O | -3.2% (inactive) | 
78 | O=C(Nc1ccc2nc(-c3ccco3)c(-c3ccco3)nc2c1)N1CCCCCC1 | 55.6% (inactive) | 19.7
79 | O=C1N/C(=C/c2cccs2)C(=O)N1Cc1ccccc1F | -0.7% (inactive) | 
80 | CCOC(=O)CC1C(=O)NCCN1c1nc2ccc(C)cn2c(=O)c1/C=C1\SC(=S)N(CC(C)C)C1=O (configuration not stated) | 109% (active) | 147
81 | Cc1ccc(C(=O)NN2C(=O)/C(=C/c3cccn3C)SC2=S)cc1 | 24.4% (inactive) | 
82 | Cc1c(NC(=O)c2cccs2)c(=O)n(-c2ccccc2)n1C | -1.2% (inactive) | 
83 | Oc1ccc(N=C/C=C/c2ccc(Br)cc2)cc1-c1nc2ccccc2s1 | 64.1% (active) | 
84 | CCCCCCNc1cc2n(c(=O)n1)CCc1cc(OC)c(OC)cc1-2 | -3.2% (inactive) | 
85 | NC(=O)C1CCN(C(c2ccccc2Cl)c2nnnn2CC2CCCO2)CC1 (configuration not stated) | 1.1% (inactive) | 
86 | CC(N=C(NS(=O)(=O)c1ccc(Cl)cc1)c1ccccc1)C(=O)O (configuration not stated) | -0.1% (inactive) | 
87 | CCOc1ccc(Br)cc1S(=O)(=O)NCCN(C)C | 2% (inactive) | 
88 | O=C(COC(=O)CCc1ccc(S(=O)(=O)N2CCOCC2)cc1)NC(=O)NC1CCCCC1 | 0.6% (inactive) | 
89 | CC1=NN(c2nc(-c3ccc(Cl)cc3)cs2)C(=O)C1 | -1.9% (inactive) | 
90 | COc1cc(OC)cc(C(=O)N2CCN(C(=O)c3ccc(-c4ccccc4)cc3)CC2)c1 | -0.7% (inactive) | 
91 | O=[N+]([O-])c1ccccc1OCCCNCc1ccccc1 | 1.6% (inactive) | 
92 | O=C(OCCN1C(=O)c2cccc3c(N4CCOCC4)ccc(c23)C1=O)c1cccc(Cl)c1 | 151% (inactive) | 
93 | CCN1CCN(Cc2c(O)ccc3c2O/C(=C\C=C\c2ccccc2)C3=O)CC1 | 53.7% (active) | 
94 | O=C(NCC1CCCO1)Nc1cc(Cl)cc(Cl)c1 (configuration not stated) | 0.7% (inactive) | 
95 | CC(C)(C)C(=O)N=C1SC2CS(=O)(=O)CC2N1c1ccc2c(c1)OCO2 (configuration not stated) | -0.3% (inactive) | 
